Assay results from PubChem BioAssay (NCATS).
Results filed as inconclusive are left out. Where a call stands in place of a potency, no number is given. A number with no mark means an inactive call. Active and inactive are the calls of the source. The call rests on the fitted dose curve; in most records, active means well fitted curve in the direction sought with a large enough effect; inconclusive means small, poorly fitted or top-dose-only effect, or another doubt; inactive means no such curve, though single readings can be large; an effect the other way counts as inactive or inconclusive.

What was measured:
[1] = target: Rap guanine nucleotide exchange factor 3 (Homo sapiens) (UniProt O95398); test: Confirmatory qHTS for antagonist of cAMP-regulated guanine nucleotide exchange factor 3 (EPAC1) (AID 1645880); conditions: EPAC1 Rap1B-BODIPY-GDP exchange, fluorescence; activity, negative = inhibition: at 115 µM (top of the series); further: nearly all actives have a fitted effect of over 55% in size; further: potency means the concentration at half of the fitted maximal effect
Sequence of Rap guanine nucleotide exchange factor 3 (Homo sapiens) (O95398 whole entry, looked up): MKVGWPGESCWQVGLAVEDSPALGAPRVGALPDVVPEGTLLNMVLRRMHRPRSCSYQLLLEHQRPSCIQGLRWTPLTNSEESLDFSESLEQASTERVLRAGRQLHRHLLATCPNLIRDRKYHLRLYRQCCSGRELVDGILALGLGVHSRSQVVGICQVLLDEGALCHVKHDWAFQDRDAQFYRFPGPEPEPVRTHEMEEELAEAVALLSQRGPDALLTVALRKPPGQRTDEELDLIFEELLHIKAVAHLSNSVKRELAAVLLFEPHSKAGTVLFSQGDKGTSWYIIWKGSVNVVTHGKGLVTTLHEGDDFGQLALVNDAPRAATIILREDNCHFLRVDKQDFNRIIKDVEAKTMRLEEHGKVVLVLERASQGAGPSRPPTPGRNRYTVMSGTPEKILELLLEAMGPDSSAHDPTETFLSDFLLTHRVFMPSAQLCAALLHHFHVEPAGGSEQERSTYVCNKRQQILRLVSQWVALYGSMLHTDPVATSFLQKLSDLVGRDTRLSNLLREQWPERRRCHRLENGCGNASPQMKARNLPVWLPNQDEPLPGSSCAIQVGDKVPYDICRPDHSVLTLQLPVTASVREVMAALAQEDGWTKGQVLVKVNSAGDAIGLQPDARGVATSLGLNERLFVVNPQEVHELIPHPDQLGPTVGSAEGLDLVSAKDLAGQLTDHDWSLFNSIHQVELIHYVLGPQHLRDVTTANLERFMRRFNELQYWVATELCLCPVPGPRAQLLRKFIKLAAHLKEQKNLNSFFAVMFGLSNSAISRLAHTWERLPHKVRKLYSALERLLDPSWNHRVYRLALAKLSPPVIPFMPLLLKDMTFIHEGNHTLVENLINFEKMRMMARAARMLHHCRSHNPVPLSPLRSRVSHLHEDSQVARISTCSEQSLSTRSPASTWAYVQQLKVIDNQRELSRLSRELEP
How it was run: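 Nucleotide exchange uses 100 nM EPAC1, 250 nM RAP1B-BODIPY-GDP and 50 uM GDP, with compounds in a concentration-titration series. After 5 min at room temperature, fluorescence (480 nm ex/540 nm em) is read every 5 min for 30 min. Data are normalized to control ATA and DMSO.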

[2] = target: Rap guanine nucleotide exchange factor 3 (Homo sapiens) (UniProt O95398); test: Confirmatory qHTS for agonist of cAMP-regulated guanine nucleotide exchange factor 3 (EPAC1) (AID 1645881); further: nearly all actives have a fitted effect of over 75% in size; further: potency means the concentration at half of the fitted maximal effect;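 on activation: EPAC1 catalysed release of BODIPY-GDP from Rap1B seen as fluorescence loss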
[3] = target: Rap guanine nucleotide exchange factor 4 (Homo sapiens) (UniProt Q8WZA2); test: Confirmatory qHTS for agonist of cAMP-regulated guanine nucleotide exchange factor 4 (EPAC2) (AID 1645884);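 further: nucleotide exchange releases bodipy-GDP from Rap1 and this lowers its fluorescence; nearly all actives have a fitted effect of over 65% in size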; further: potency means the concentration at half of the fitted maximal effect
Sequence of Rap guanine nucleotide exchange factor 4 (Homo sapiens) (Q8WZA2 whole entry, looked up): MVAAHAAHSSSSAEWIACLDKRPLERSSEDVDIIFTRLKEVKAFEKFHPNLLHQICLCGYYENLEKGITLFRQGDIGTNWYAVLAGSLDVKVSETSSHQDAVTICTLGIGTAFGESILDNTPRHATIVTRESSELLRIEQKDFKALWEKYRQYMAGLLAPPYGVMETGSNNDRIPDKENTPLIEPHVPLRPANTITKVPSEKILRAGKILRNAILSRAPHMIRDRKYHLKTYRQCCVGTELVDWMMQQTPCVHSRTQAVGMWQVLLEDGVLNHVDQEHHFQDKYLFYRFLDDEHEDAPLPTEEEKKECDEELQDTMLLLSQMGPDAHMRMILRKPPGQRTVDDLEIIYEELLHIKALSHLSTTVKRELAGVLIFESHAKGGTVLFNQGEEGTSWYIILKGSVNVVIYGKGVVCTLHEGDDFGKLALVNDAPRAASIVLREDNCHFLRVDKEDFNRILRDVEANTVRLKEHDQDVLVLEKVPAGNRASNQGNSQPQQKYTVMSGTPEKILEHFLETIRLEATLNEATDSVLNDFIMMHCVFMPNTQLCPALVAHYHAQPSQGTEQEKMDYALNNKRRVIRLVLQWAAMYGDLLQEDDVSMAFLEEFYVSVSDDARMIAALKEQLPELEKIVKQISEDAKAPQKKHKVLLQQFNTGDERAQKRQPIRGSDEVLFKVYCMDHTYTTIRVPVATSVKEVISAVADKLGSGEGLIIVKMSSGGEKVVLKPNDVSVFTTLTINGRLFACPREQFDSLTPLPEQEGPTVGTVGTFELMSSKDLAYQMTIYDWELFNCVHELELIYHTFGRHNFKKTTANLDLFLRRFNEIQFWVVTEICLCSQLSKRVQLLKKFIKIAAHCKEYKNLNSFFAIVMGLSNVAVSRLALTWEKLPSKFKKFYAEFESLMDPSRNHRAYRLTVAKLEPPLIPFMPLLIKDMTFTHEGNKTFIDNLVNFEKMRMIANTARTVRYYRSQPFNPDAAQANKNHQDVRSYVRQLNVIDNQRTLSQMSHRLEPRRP

[4] = target: Rap guanine nucleotide exchange factor 4 (Homo sapiens) (UniProt Q8WZA2); test: Confirmatory qHTS for antagonist of cAMP-regulated guanine nucleotide exchange factor 4 (EPAC2) (AID 1645885); further: nearly all actives have a fitted effect of over 25% in size; further: potency means the concentration at half of the fitted maximal effect
[5] = target: Rap guanine nucleotide exchange factor 3 (Homo sapiens) (UniProt O95398); test: Counterscreen qHTS for antagonist of cAMP-regulated guanine nucleotide exchange factor 3 (EPAC1) (AID 1645888);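 further: fluorescence loss as bound BODIPY-GDP is released from Rap1B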
How it was run: (§1)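 Measured: fluorescence of BODIPY-GDP bound to Rap1B, which falls as exchange proceeds. Conditions include 50 uM competing GDP, 5 and 30 min reads, and a later cAMP challenge for antagonist detection.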

[6] = target: Rap guanine nucleotide exchange factor 3 (Homo sapiens) (UniProt O95398); test: Counterscreen qHTS for agonist of cAMP-regulated guanine nucleotide exchange factor 3 (EPAC1) (AID 1645889); further: nearly all actives have a fitted effect of over 40% in size; further: potency means the concentration at half of the fitted maximal effect
How it was run: as §1

Row | SMILES | Potency [1] | Potency [2] | activation [3] | Potency [4] | activity change, negative = inhibition [5] | activation [6] | Potency [3] | Potency [5] | Potency [6] | outcome [4]
1 | O=S(=O)(N/N=C/c1cccnc1)c1ccc(Cl)c(Cl)c1 | inactive | inactive | 4.19% [at 17.1 µM, percent relative to cAMP agonist control] | inactive | -14.7% [at 30.8 µM] | 6.45% [at 30.8 µM] |  |  |  | 
2 | O=C(CSc1nccn1C1CCCC1)Nc1cc(C(F)(F)F)ccc1Cl | inactive | inactive |  | inactive |  |  | inactive | inactive | inactive | 
3 | C/C(=N\NS(=O)(=O)c1ccccc1)c1cc(Cl)cc(Cl)c1O | 33.8 µM (active) | inactive |  | 21.3 µM (active) |  |  | inactive | inactive | inactive | 
4 | COC(=O)c1cc(C#N)c(Oc2ccccc2OC)nc1C | inactive | inactive |  | inactive |  |  | inactive | inactive | inactive | 
5 | CCCCNC(=O)c1cc(-c2ccc3c(c2)OCO3)on1 | inactive | inactive |  | inactive |  |  | inactive | inactive | inactive | 
6 | N#C/C(=C/c1ccc(O)c(O)c1)C(=O)NCc1ccc(Cl)cc1 | 12.6 µM (active) | inactive | 6.16% [at 17.1 µM, percent relative to cAMP agonist control] | inactive | -1.17% [at 30.8 µM] | 19.6% [at 30.8 µM] |  |  |  | 
7 | CCOc1cc2c3c(c1)C(C)=CC(C)(C)N3C(=O)C2=O | inactive | inactive | -1.35% [at 17.1 µM, percent relative to cAMP agonist control] | inactive | -14.8% [at 30.8 µM] | 25% [at 30.8 µM] |  |  |  | 
8 | COc1cccc(C(=O)NC(=S)N2c3ccccc3CC2C)c1OC (stereo not given) | inactive | inactive | 5.75% [at 17.1 µM, percent relative to cAMP agonist control] | inactive | -1.25% [at 30.8 µM] | 14.2% [at 30.8 µM] |  |  |  | 
9 | CCN(CC)c1nc2ccccc2n(Cc2cccc(OC)c2)c1=O | inactive | inactive |  | inactive |  |  | inactive | inactive | inactive | 
10 | COc1cc(NC(=O)C2CCCCC2)c(OC)cc1NC(=O)CN1CCCCC1 | inactive | inactive | 4.14% [at 17.1 µM, percent relative to cAMP agonist control] | inactive | -6.17% [at 30.8 µM] | 11.1% [at 30.8 µM] |  |  |  | 
11 | CCc1ccccc1N(C)S(=O)(=O)c1ccc2[nH]cc(C(=O)N3CCc4ccccc43)c(=O)c2c1 | inactive | inactive | -2.56% [at 17.1 µM, percent relative to cAMP agonist control] | inactive | -6.13% [at 30.8 µM] | 15.8% [at 30.8 µM] |  |  |  | 
12 | COC(=O)CN1C(=S)N(c2ccc(OC)cc2)C(=O)/C1=C/c1ccc(N2CCOCC2)cc1 | inactive | 100 µM (active) |  | 75.7 µM (active) |  |  | 100 µM (active) | inactive | 28.2 µM (active) | 
13 | Cc1cccc(C)c1Nc1nn2c(=O)c3cc4c(cc3nc2s1)OCO4 | inactive | inactive |  | inactive |  |  | inactive | inactive | inactive | 
14 | COCCCn1c(=N)c(C(=O)NCc2cccnc2)cc2c(=O)n3cccc(C)c3nc21 | inactive | inactive |  |  |  |  | inactive | inactive | inactive | inactive [at 12.7 µM]
15 | CCOC(=O)C1=CCN(S(=O)(=O)c2ccc(C)cc2)C1c1cccc(Cl)c1 (stereo not given) | inactive | inactive |  | inactive |  |  | inactive | inactive | inactive | 
16 | CSc1ccc(CCNC(=O)c2csc3c2CCCCC3)cc1 | inactive | inactive |  |  |  |  | inactive | inactive | inactive | inactive [at 12.7 µM]
17 | O=C(COC(=O)Cc1c(Cl)cccc1Cl)NCC1CCCO1 (stereo not given) | inactive | inactive |  | 75.7 µM (active) |  |  | inactive | inactive | inactive | 
18 | CC(=O)Nc1cc(C(=O)NCc2ccco2)ccc1Sc1ccc(C)cc1 | inactive | inactive | 3.77% [at 17.1 µM, percent relative to cAMP agonist control] | inactive | -18.4% [at 30.8 µM] | 6.12% [at 30.8 µM] |  |  |  | 
19 | COc1ccc(C2CC(c3ccccc3OC(C)=O)=NN2C(C)=O)cc1 (stereo not given) | inactive | inactive |  | inactive |  |  | inactive | inactive | inactive | 
20 | Cc1[nH][nH]c(=O)c1C(c1ccc(-c2ccc(Cl)c(C(=O)O)c2)o1)c1c(C)[nH][nH]c1=O | inactive | inactive | 10.1% [at 17.1 µM, percent relative to cAMP agonist control] | inactive | 34.9% [at 30.8 µM] |  |  |  | 11.2 µM (active) | 

Row | SMILES | Potency [1] | Potency [2] | activation [3] | Potency [4] | activity change, negative = inhibition [5] | activation [6] | Potency [3] | Potency [5] | Potency [6] | outcome [4]
21 | CC(=O)Nc1ccc(S(=O)(=O)Nc2nc(-c3ccc(C(C)(C)C)cc3)cs2)cc1 | 44.7 µM (active) | inactive | 0% [at 17.1 µM, percent relative to cAMP agonist control] | inactive | -15.7% [at 30.8 µM] | 8.98% [at 30.8 µM] |  |  |  | 
22 | CSc1ccccc1C(=O)Nc1ccc(C)cc1C | inactive | inactive | -2.17% [at 17.1 µM, percent relative to cAMP agonist control] | inactive | -16.8% [at 30.8 µM] | -3.4% [at 30.8 µM] |  |  |  | 
23 | Cc1c2cn[nH]c(=O)c2c(C)n1-c1ccccc1 | inactive | inactive |  | inactive |  |  | inactive | inactive | inactive | 
24 | CCOC(=O)c1cc(-c2nnc(SCC(=O)Nc3ccc(F)cc3)o2)c(C)nc1C | inactive | inactive |  | inactive |  |  | inactive | inactive | inactive | 
25 | COc1cc(/C=C2\SC(=S)N(CC(=O)O)C2=O)ccc1OS(=O)(=O)c1ccc(C)cc1 | 23.9 µM (active) | inactive |  | inactive |  |  | inactive | inactive | inactive | 
26 | CN(Cc1ccccc1)C(=O)C1CCCN(Cc2cccc(Cl)c2)C1 (stereo not given) | inactive | inactive |  | inactive |  |  | inactive | inactive | inactive | 
27 | O=C(O)C1CC(=O)N(c2ccc(OCc3c(F)cccc3Cl)cc2)C1 (stereo not given) | inactive | inactive |  | inactive |  |  | inactive | inactive | inactive | 
28 | CCCc1nc2ccc(C(=O)OC)cn2c1Cc1ccccc1 | inactive | inactive |  | 33.8 µM (active) |  |  | inactive | inactive | inactive | 
29 | CCc1ccc(NC(=O)CSc2nc(-c3ccccc3)c(C#N)c(=O)[nH]2)cc1 | 75.7 µM (active) | inactive |  |  |  |  | inactive | inactive | inactive | inactive [at 12.7 µM]
30 | COc1ccccc1NC(=O)CSc1nc2sc(C)c(C)c2c(=O)n1C | inactive | inactive | 1.44% [at 17.1 µM, percent relative to cAMP agonist control] | inactive | -1.48% [at 30.8 µM] | 15.6% [at 30.8 µM] |  |  |  | 
31 | COC(=O)c1cc(NC(=O)CC2SCCNC2=O)cc(C(=O)OC)c1 (stereo not given) | inactive | inactive | 4.81% [at 17.1 µM, percent relative to cAMP agonist control] | inactive | 6.38% [at 30.8 µM] | 0.776% [at 30.8 µM] |  |  |  | 
32 | O=C1CCC/C(=N/NC(=O)c2sc3ccccc3c2Cl)C1 | inactive | inactive |  | 16.9 µM (active) |  |  | inactive | inactive | 22.4 µM (active) | 
33 | COc1ccc(OC)c(NS(=O)(=O)c2cc3c4c(c2)CCN4C(=O)CC3)c1 | inactive | inactive |  | inactive |  |  | inactive | inactive | inactive | 
34 | COc1cc(/C=C(\C#N)c2nc3ccc(C)cc3[nH]2)cc([N+](=O)[O-])c1O | 33.8 µM (active) | inactive |  | 75.7 µM (active) |  |  | inactive | inactive | inactive | 
35 | COc1ccc(C)cc1Cn1nnc2ccccc21 | inactive | inactive |  | inactive |  |  | inactive | inactive | inactive | 
36 | COc1ccc(-n2c(SCC(=O)Nc3ccccc3OC)nc(O)cc2=O)cc1 | inactive | inactive | 4.67% [at 17.1 µM, percent relative to cAMP agonist control] | inactive | -3.75% [at 30.8 µM] | 2.02% [at 30.8 µM] |  |  |  | 
37 | COc1ccc(CNC(=S)N/N=C/c2ccc(OC)c(OC)c2)cc1 | inactive | inactive |  | 67.5 µM (active) |  |  | inactive | inactive | inactive | 
38 | COc1cc(NS(=O)(=O)c2cc3[nH]c(=O)c(=O)[nH]c3cc2C)cc(OC)c1OC | inactive | inactive | 2.04% [at 17.1 µM, percent relative to cAMP agonist control] | inactive | -5.07% [at 30.8 µM] | 12.2% [at 30.8 µM] |  |  |  | 
39 | Cc1ccc(NC(=O)Cn2nnc(-c3nc(-c4ccncc4)no3)c2N)c(C)c1 | inactive | inactive |  | inactive |  |  | inactive | inactive | inactive | 
40 | C/C(=N\NC(=O)c1cc(O)ccc1O)c1cccc(NC(=O)c2ccc(Cl)cc2)c1 | 75.7 µM (active) | inactive |  | inactive |  |  | inactive | inactive | inactive | 
